About 83,000 compounds went through this panel and 20% of them were active in at least one assay; those are over-represented in the sample as a whole.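 The test compound was applied at a single concentration to cells in 96-well plates for 48 hours, and percent growth was recorded.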 Values without a mark were called inactive. Calls of active or inactive are those of the source. The calls were made as follows: active = growth percent below 10; inactive = the rest.

What all share (assay): NCI-60 one-dose screen, 48 h (100 = growth as untreated, 0 = no growth, -100 = all killed)
Assay [1] deals with SK-MEL-2 melanoma. As to conditions: 10 µM unless noted.
Assay [2] deals with EKVX NSCLC. As to conditions: 10 µM unless noted.
For assay [3], the system named is SN12C renal. As to conditions: 10 µM unless noted.
Assay [4] has as its system UO-31 renal. As to conditions: 10 µM unless noted.
For assay [5], the system named is TK-10 renal. Conditions: 10 µM unless noted.
The subject of assay [6] is ACHN renal. As to conditions: 10 µM unless noted.
The test system of assay [7] is CAKI-1 renal. Conditions: 10 µM unless noted.
For assay [8], the system named is A498 renal. As to conditions: 10 µM unless noted.
Assay [9] concerns CCRF-CEM leukemia. Conditions: 10 µM unless noted.
For assay [10], the system named is MOLT-4 leukemia. As to conditions: 10 µM unless noted.
The subject of assay [11] is SR leukemia. As to conditions: 10 µM unless noted.
Assay [12] concerns RPMI-8226 leukemia. Conditions: 10 µM unless noted.
In assay [13] the test system is OVCAR-8 ovarian. Conditions: 10 µM unless noted.
Assay [14] has as its system OVCAR-5 ovarian. Conditions: 10 µM unless noted.
In assay [15] the test system is OVCAR-4 ovarian. Conditions: 10 µM.
The test system of assay [16] is SK-OV-3 ovarian. As to conditions: 10 µM unless noted.
Assay [17] deals with IGROV1 ovarian. As to conditions: 10 µM unless noted.
The test system of assay [18] is OVCAR-3 ovarian. Conditions: 10 µM unless noted.
For assay [19], the system named is HS 578T breast. As to conditions: 10 µM unless noted.
Assay [20] deals with NCI/ADR-RES ovarian. As to conditions: 10 µM unless noted.

Turning to `Oc1c(CNCCNCc2cc(Cl)cc(Cc3ccccc3)c2O)cc(Cl)cc1Cc1ccccc1`, the growth in [1] was 27.1%; in assay [2] it was 24%; in assay [3], 19.1%; in [4] it was -20% (active); in [5], 36.8%; in [6], 10.3%. Besides, the growth in [7] was 6.39% (active); in assay [8] it was 36.2%; in [9], 8.47% (active); in assay [10], 18.2%; in assay [11] it was 5.69% (active); in assay [12], 20.8%. Moreover, the growth in [13] is 14.3%; in [14], 52.9%; in assay [15], 27.1%; in assay [16] it was 15.4%; in [17], 12.8%; in assay [18], 29.5%. Also, the growth was 40.7% in assay [19] and 8.69% (active) in assay [20].
Take `Cc1cc(C)nc(SCC(=O)Nc2cccc(N=Cc3ccccc3O)c2)n1`: the growth was 114% in assay [1]; 97.9% in assay [2]; 96.5% in [3]; 76.7% in assay [4]; 106% in [5]; 99.2% in assay [6]. Also, the growth in [7] is 81.4%; in assay [8], 82.5%; in [9], 88.6%; in [10], 98.9%; in assay [11] it was 109%; in [12] it was 96.9%. Also, the growth is 103% in assay [13]; 100% in [14]; 86.1% in [15]; 94.5% in assay [16]; 108% in assay [17]; 105% in assay [18]. For the same molecule, the growth was 97.2% in assay [19] and 100% in [20].
With `C=CC1=C(C)C2=NC1=CC1=NC(=CC3=C(C)C4=C(O)C(C(=O)O)C(=C5NC(=C2)C(C)C5CCC(=O)O)C4=N3)C(CC)=C1C` (stereo not given), the growth in [1] was 129%; in [2], 103%; in assay [3], 101%; in assay [4] it was 73.6%; in [5], 106%; in assay [6], 98.7%. Moreover, the growth in [7] was 101%; in assay [8], 106%; in assay [9] it was 96.3%; in [10], 96.9%; in assay [11] it was 95.5%; in assay [12] it was 102%. Moreover, the growth in assay [13] was 107%; in [14], 114%; in [15] it was 103%; in assay [16], 119%; in assay [17], 106%; in assay [18] it was 107%. Also, the growth in assay [19] is 105%; in [20], 114%.
On to `CC(C)c1ccc(C(=O)Nc2nc3ccc(O)cc3s2)cc1`, for which the growth in assay [1] was 78%; in assay [2], 37.4%; in assay [3] it was 39.4%; in [4] it was 22.1%; in assay [5], 70.3%; in assay [6], 21.3%. Moreover, the growth was -5.74% (active) in [7]; 38% in [8]; 29.2% in assay [9]; 13.5% in assay [10]; 17.1% in [11]; 28.9% in assay [12]. For the same molecule, the growth in assay [13] is 40.6%; in [14], 40.6%; in assay [15], 33.9%; in [16] it was 89.2%; in assay [17], 49.1%; in [18], 54.1%. Moreover, the growth in assay [19] is 72.3%; in assay [20], 25.7%.
With `COc1ccc2c(c1)C(C)Cc1c(ncnc1-n1cnc3ccccc31)N2C` (stereo not given), the growth in assay [1] was 44%; in [2], 40.4%; in assay [3], 24.5%; in [4], 46.9%; in assay [5] it was 63.7%; in [6] it was 50.1%. Also, the growth was 27.6% in assay [7]; -0.234% (active) in assay [8]; 9.22% (active) in assay [9]; 17.8% in [10]; 11.8% in assay [11]; 26.5% in assay [12]. In addition, the growth in [13] was 17.8%; in [14] it was 48.7%; in [15], 70%; in assay [16], 14.5%; in [17] it was 50.7%; in assay [18] it was 6% (active). The growth in [19] is 31.6%; in assay [20] it was 11.3%.
Turning to `O=C(N[C@@H]1CCCc2ccccc21)[C@H](CCC(=O)N1CCN(C2CCCCC2)CC1)N1C(=O)[C@@H](N2C(=O)OC[C@@H]2c2ccccc2)[C@H]1/C=C/c1ccccc1`, the growth in assay [1] was 20.6%; in assay [2], 51.2%; in assay [3], 25.4%; in [4] it was 21%; in assay [5] it was 47%; in assay [6], 36.4%. Moreover, the growth in assay [7] was 37.9%; in assay [8], 31.8%; in assay [9], 22.8%; in [10], -1.99% (active); in assay [11] it was -25.1% (active); in assay [12], -13.9% (active). In addition, the growth is 54.4% in assay [13]; 93.5% in [14]; 36.8% in [15]; 70.6% in [16]; 49.3% in assay [17]; 32.5% in [18]. For the same molecule, the growth in assay [19] was 48.1%; in assay [20], 33.3%.
Regarding `CCn1cc(-c2ccnc(NCCNS(=O)(=O)c3cccc4ccccc34)c2)c(-c2cccc(O)c2)n1`, the growth in assay [1] is 111%; in assay [2], 96.9%; in assay [3] it was 96.7%; in assay [4] it was 90.3%; in assay [5], 114%; in assay [6], 100%. The growth in assay [7] was 102%; in assay [8], 91.5%; in assay [9], 95%; in [10], 93.1%; in assay [11] it was 74.9%; in assay [12], 74%. Further, the growth in assay [13] was 101%; in assay [14], 123%; in [15] it was 99.9%; in [16] it was 106%; in assay [17], 91.5%; in [18], 100%. In addition, the growth was 95.3% in assay [19] and 102% in assay [20].
Consider `CCOC(=O)C(=Cc1ccccc1[N+](=O)[O-])C(=O)OCC`, for which the growth in assay [1] was 12%; in [2], 68.6%; in [3], 24.5%; in assay [4] it was 41.5%; in [5], 22.1%; in assay [6], 16.9%. Besides, the growth in assay [7] is 24.1%; in assay [8], 122%; in assay [9], 2.19% (active); in assay [10] it was 11.1%; in assay [11] it was -10% (active); in assay [12], 10.7%. Also, the growth in [13] is 12.2%; in [14], -31.5% (active); in [15], 24.7%; in assay [16] it was 62.4%; in assay [17], 37.8%; in assay [18], -20.7% (active). In addition, the figures for the growth in [19] and in [20] were 47.2% and -29.4% (active), respectively.

For the origin of these results see PubChem BioAssay (NCI).
